Measured values reported in PubChem BioAssay (EPA / NIEHS).
Calls of active or inactive are those of the source. Rule for the calls: active = hit-call score of the fitted dose curve at least 0.9, where 1 is the maximum; inactive = score below 0.9.

Assays:
[1] = ATG_CRE_CIS: Attagene CIS-FACTORIAL HepG2 Assay for human cAMP Responsive Element (CRE) binding protein 3 (AID 2282926); settings: HepG2 CRE cis-reporter, Attagene multiplexed mRNA; actives raise or lower the signal
Procedure, shortened: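 Induced reporter mRNA from a CRE cis element, measured in HepG2 among many multiplexed units at 24 h. Detection used RT-PCR plus capillary electrophoresis of fluorescent fragments; DMSO served as negative control.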

[2] = target: CCAAT/enhancer-binding protein beta (Homo sapiens) (UniProt P17676); assay: ATG_C_EBP_CIS: Attagene CIS-FACTORIAL HepG2 Assay for human CCAAT/Enhancer Binding Protein (C/EBP) beta (AID 2282927); settings: HepG2 Attagene cis-factorial transcription factor reporter; actives raise or lower the signal
Chain of CCAAT/enhancer-binding protein beta (Homo sapiens) (P17676 whole entry, looked up): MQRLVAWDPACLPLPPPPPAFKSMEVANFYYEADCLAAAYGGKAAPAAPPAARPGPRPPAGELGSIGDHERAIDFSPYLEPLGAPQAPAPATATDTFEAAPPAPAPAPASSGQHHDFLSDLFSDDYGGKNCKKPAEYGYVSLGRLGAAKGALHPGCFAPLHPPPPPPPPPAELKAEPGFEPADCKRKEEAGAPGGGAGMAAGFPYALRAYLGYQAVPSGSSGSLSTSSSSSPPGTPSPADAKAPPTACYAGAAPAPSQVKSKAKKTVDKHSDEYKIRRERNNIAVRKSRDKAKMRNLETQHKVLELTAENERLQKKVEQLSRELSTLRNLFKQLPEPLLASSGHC
Procedure, shortened: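 HepG2, transient MRTU transfection, 24 h treatment. RT-PCR plus CE fluorescence; DMSO negative control, bidirectional fit.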

[3] = ATG_CMV_CIS: Attagene CIS-FACTORIAL HepG2 Assay for human CMV (Internal Marker) (AID 2282928); settings: HepG2 CMV promoter reporter, transcription factor profiling; actives raise or lower the signal;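 note: endpoint acts as a background internal control marker rather than a target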
Procedure, shortened: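 Readout: fluorescent reporter cDNA fragments separated by capillary electrophoresis after RT-PCR and HpaI cut. Cells: HepG2 carrying transfected cis-promoter reporter constructs, dosed 24 h. Endpoint serves as background internal-marker control, fit bidirectionally versus DMSO.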

[4] = ATG_DR4_LXR_CIS: Attagene CIS-FACTORIAL HepG2 Assay for human Liver X Receptor (LXR), DR4 submotif (AID 2282929); settings: HepG2 Attagene DR4 cis-reporter, mRNA transcription; actives raise or lower the signal
Procedure, shortened: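 Cells were transfected with multiple reporter transcription units, exposed to chemicals for 24 hours, then lysed for RNA. Reporter mRNA induction was measured by RT-PCR with capillary electrophoresis detection and fitted in both directions relative to DMSO.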

[5] = target: Aryl hydrocarbon receptor (Homo sapiens) (UniProt P35869); assay: ATG_Ahr_CIS: Attagene CIS-FACTORIAL HepG2 Assay for human Aryl Hydrocarbon Receptor (Ahr) (AID 2282930); settings: HepG2 AhR cis-factorial reporter transcription; actives raise or lower the signal
Chain of Aryl hydrocarbon receptor (Homo sapiens) (P35869 whole entry, looked up): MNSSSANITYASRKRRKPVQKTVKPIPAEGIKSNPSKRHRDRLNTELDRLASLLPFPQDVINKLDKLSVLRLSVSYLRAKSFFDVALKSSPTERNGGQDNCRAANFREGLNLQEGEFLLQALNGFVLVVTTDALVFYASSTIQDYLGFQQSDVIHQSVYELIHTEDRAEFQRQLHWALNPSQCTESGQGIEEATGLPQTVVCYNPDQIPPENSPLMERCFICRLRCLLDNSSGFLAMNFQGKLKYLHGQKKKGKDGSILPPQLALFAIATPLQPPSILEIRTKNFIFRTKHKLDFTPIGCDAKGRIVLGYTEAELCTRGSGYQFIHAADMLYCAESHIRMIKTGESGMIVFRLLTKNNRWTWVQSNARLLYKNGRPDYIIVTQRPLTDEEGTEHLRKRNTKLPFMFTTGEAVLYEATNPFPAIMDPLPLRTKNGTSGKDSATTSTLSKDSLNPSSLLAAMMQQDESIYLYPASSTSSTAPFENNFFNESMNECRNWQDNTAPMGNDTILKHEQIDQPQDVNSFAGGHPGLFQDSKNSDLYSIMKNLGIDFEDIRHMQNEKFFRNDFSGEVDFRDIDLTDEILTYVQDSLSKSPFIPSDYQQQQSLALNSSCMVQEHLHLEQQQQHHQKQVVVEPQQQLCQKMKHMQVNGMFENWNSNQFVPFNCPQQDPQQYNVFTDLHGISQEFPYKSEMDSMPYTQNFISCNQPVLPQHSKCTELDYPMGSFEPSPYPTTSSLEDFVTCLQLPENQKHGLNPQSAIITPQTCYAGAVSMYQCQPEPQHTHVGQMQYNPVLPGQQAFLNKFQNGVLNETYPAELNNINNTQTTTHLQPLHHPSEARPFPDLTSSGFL
Procedure, shortened: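 Endogenous factor activity is tracked through cis-promoter reporter units transfected into HepG2 cells. Transcript levels at 24 h are read by fluorescent RT-PCR and capillary electrophoresis, with activity in either direction scored relative to DMSO.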

[6] = ATG_AP_1_CIS: Attagene CIS-FACTORIAL HepG2 Assay for human Activator Protein 1 (AP-1) (AID 2282931); settings: HepG2 Attagene cis-factorial AP-1 reporter mRNA; actives raise or lower the signal
Procedure, shortened: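 Endogenous transcription-factor activity in human HepG2 liver cells is read through a cis-promoter reporter transcript, sampled 24 h after dosing. Detection uses RT-PCR with capillary electrophoresis; values come from bidirectional fitting relative to DMSO.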

[7] = ATG_AP_2_CIS: Attagene CIS-FACTORIAL HepG2 Assay for human Activator Protein 2 (AP-2) (AID 2282932); settings: HepG2 AP-2 cis-reporter, Attagene transcription factor profiling; actives raise or lower the signal
Procedure, shortened: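 Read-out: fluorescent reporter mRNA via RT-PCR and capillary electrophoresis, 24 h post-dose in transiently transfected HepG2. Endogenous factors drive cis-promoter reporters; gain or loss of signal fitted bidirectionally against DMSO.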

[8] = ATG_BRE_CIS: Attagene CIS-FACTORIAL HepG2 Assay for human Bone Morphogenetic Protein (BMP) Response Element (BRE) (AID 2282933); settings: HepG2 BMP response element reporter, Attagene transcription factor profiling; actives raise or lower the signal
Procedure, shortened: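 After a 24 h chemical treatment, transiently transfected HepG2 cells were lysed for RNA; reporter transcripts were quantified by fluorescent RT-PCR and capillary electrophoresis, normalised to DMSO.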

[9] = target: Retinoic acid receptor alpha (Homo sapiens) (UniProt P10276); assay: ATG_DR5_RAR_CIS: Attagene CIS-FACTORIAL HepG2 Assay for human Retinoic Acid Receptor Alpha (RARE), DR5 submotif (AID 2282934); settings: HepG2 Attagene cis-factorial RARE DR5 reporter, mRNA; actives raise or lower the signal
Chain of Retinoic acid receptor alpha (Homo sapiens) (P10276 whole entry, looked up): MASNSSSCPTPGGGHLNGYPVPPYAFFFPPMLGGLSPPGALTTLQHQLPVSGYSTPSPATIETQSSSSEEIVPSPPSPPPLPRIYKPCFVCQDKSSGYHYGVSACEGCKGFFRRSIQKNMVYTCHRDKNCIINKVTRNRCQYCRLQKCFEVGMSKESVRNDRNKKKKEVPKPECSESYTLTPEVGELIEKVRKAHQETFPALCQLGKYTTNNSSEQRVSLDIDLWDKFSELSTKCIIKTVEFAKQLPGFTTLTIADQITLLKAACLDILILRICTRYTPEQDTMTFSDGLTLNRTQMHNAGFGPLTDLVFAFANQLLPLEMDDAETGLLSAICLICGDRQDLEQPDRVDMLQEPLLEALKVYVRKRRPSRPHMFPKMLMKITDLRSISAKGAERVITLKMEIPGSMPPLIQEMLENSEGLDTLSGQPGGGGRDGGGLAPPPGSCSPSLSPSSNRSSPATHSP
Procedure, shortened: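 After 24 h of chemical exposure, transiently transfected HepG2 cells were lysed for total RNA; the DR5-regulated reporter transcript was quantified via RT-PCR and capillary electrophoresis, with activity fitted bidirectionally against DMSO.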

Measured: AC50

O=C(O)C1=NN(c2ccc(S(=O)(=O)O)cc2)C(=O)C1
inactive: all assays above

CC(=O)CCC(=O)O
not listed: [6] | [9]
inactive: all other assays above

OCC=Cc1ccccc1
active: [5] 50.1 µM
inactive: [1] | [2] | [3] | [4] | [7]

COc1ccccc1NC(=O)CC(C)=O
active: [5] 34.8 µM
not listed: [6]
inactive: all other assays above

C=COCC1CCC(COC=C)CC1 (stereo unspecified)
not listed: [6] | [8] | [9]
inactive: all other assays above
